Measurements as given in the supplement of paper PMC6992640.
Structures can show the parent of a compound that is named as a salt. ± gives the standard deviation of the averaged measurements.

Legend:
Assay in all cases: cell viability (% of vehicle); higher = less cytotoxic
Settings in all cases: 10 µM; 72 h
HCI01 = test system: HCI01 (cells of a triple-negative basal-like breast cancer xenograft)
HCI03 = test system: HCI03 (cells of an ER-positive luminal breast cancer xenograft)
HCI09 = test system: HCI09 (cells of a triple-negative luminal androgen receptor type breast cancer xenograft)
HCI11 = test system: HCI11 (cells of an ER-positive luminal breast cancer xenograft)
HCI13 = test system: HCI13 (cells of an ER-positive luminal breast cancer xenograft)
HCI16 = test system: HCI16 (cells of a triple-negative basal-like breast cancer xenograft)
UCD52 = test system: UCD52 (cells of a triple-negative basal-like breast cancer xenograft)
WHIM2 = test system: WHIM2 (cells of a triple-negative basal-like breast cancer xenograft)
WHIM30 = test system: WHIM30 (cells of a triple-negative basal-like breast cancer xenograft)
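Further: PDX cells carrying CMV promoter-driven luciferase, viability read as total photon flux per second by IVIS imaging following D-luciferin, vehicle control 0.1% DMSO.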

Compound	cell viability (HCI01)	cell viability (HCI03)	cell viability (HCI09)	cell viability (HCI11)	cell viability (HCI13)	cell viability (HCI16)	cell viability (UCD52)	cell viability (WHIM2)	cell viability (WHIM30)
Cc1c(NC(=O)c2cccnc2)c(=O)n(-c2ccccc2)n1C [Nifenazone]	115 ± 12	95.9	116 ± 42	114	103 ± 10	122	96.7 ± 4.5	93.9 ± 16	128 ± 6
O=C(NCC(O)CO)c1ccncc1Nc1ccc(I)cc1F (stereo unspecified)	72.8 ± 3.9	72.9	55.3 ± 28	83.1	64.4 ± 5.6	116	70.57 ± 0.44	41.9 ± 8.5	130 ± 14
COC(=O)Nc1nc2ccc(S(=O)c3ccccc3)cc2[nH]1 (stereo unspecified) [Oxfendazole]	102 ± 25	132	113 ± 1.8	93.1	179 ± 34	147	95.3 ± 8	87 ± 7.4	139 ± 8.4
COc1cc2c(cc1Cc1cccc(Cl)c1F)c(=O)c(C(=O)O)cn2C(CO)C(C)C (stereo unspecified) [Elvitegravir (GS-9137)]	114 ± 56	86.7	41.2 ± 36	109	47.4 ± 7.1	124	77.8 ± 6.1	73.8 ± 7.4	159 ± 21
OCC(CO)NC1CC(O)(CO)C(O)C(O)C1O (stereo unspecified) [Voglibose]	106 ± 13	109	93 ± 17	89.1	58.7 ± 0.94	129	80.3 ± 5.1	117 ± 27	110 ± 8.8
CCCC(=O)[O-].[Na+] [Sodium butyrate]	99.3 ± 20	85.5	89.8 ± 3.3	92.5	47.1 ± 5.4	91.9	73.7 ± 6.9	83.5 ± 18	119 ± 11
Cn1c([N+](=O)[O-])cnc1COC(N)=O [Ronidazole]	95.3 ± 20	134	94.5 ± 2.1	88.1	102 ± 13	108	91.2 ± 2.2	90.4 ± 19	102 ± 2.5
CC(O)C1C(=O)N2C(C(=O)O)=C(SC3CNC(CNS(N)(=O)=O)C3)C(C)C12 (stereo unspecified) [Doripenem]	91.4 ± 3.9	103	143 ± 73	106	99.2 ± 19	85.2	82.7 ± 7.5	93.3 ± 19	90.3 ± 15
NS(=O)(=O)NCC/N=C1\NON\C1=C(\N=O)Nc1ccc(F)c(Br)c1	105 ± 6.8	99	35 ± 8.5	96.4	66.5 ± 1.4	112	57.5 ± 3.6	88.9 ± 9.7	96.2 ± 6
COc1cc2nc(N(C)CCCNC(=O)C3CCCO3)nc(N)c2cc1OC.Cl (stereo unspecified) [Alfuzosin HCl]	103 ± 3	97.4	105 ± 8.8	113	101 ± 24	113	91.6 ± 8.4	85.5 ± 3	133 ± 8.8
Nc1ccn(CC(CO)OCP(=O)(O)O)c(=O)n1.O.O (stereo unspecified) [Cidofovir dihydrate]	120 ± 9.9	136	109 ± 42	94.7	152 ± 12	96.8	88 ± 0.94	97 ± 24	81 ± 1.9
CC(C(=O)O)c1cccc(Oc2ccccc2)c1 (stereo unspecified) [Fenoprofen calcium hydrate]	98.6 ± 19	104	94.2 ± 14	89	101 ± 6.6	120	85 ± 3.6	105 ± 1.2	139 ± 25
CC(NC(=O)Cc1cc(F)cc(F)c1)C(=O)NC(C(=O)OC(C)(C)C)c1ccccc1 (stereo unspecified)	111 ± 14	115	64.1 ± 6.3	104	116 ± 9.7	130	60.1 ± 2.1	74.18 ± 0.26	123 ± 25
O=c1ccn(C2OC(CO)C(O)C2O)c(=O)[nH]1 (stereo unspecified) [Uridine]	106 ± 10	115	100.8 ± 0.17	100	103 ± 21	104	85.6 ± 2.8	89.7 ± 4.7	131 ± 9.8
O=C1OC(C(O)CO)C(O)=C1O (stereo unspecified) [Vitamin C]	76.9 ± 31	111	93.6 ± 11	84.3	90 ± 12	108	75 ± 3.8	113 ± 34	135 ± 5.2
CCCNC1CCc2nc(N)sc2C1 (stereo unspecified) [Pramipexole]	122 ± 25	111	113 ± 5.7	110	163 ± 2.5	151	114 ± 20	101.5 ± 0.41	100 ± 12
CCOC(=O)C(CCc1ccccc1)NC(C)C(=O)N1Cc2ccccc2CC1C(=O)O.Cl (stereo unspecified) [Quinapril HCl]	61.5 ± 37	111	72.7 ± 10	94.8	104 ± 5.7	96.9	83.7 ± 5.6	95.1 ± 3.9	105 ± 14
COC(=O)Nc1nc2cc(C(=O)c3ccccc3)ccc2[nH]1 [Mebendazole]	134 ± 45	110	119 ± 45	68.6	88.9 ± 15	177	103.3 ± 0.22	92.6 ± 18	110.3 ± 0.28
CS(=O)(=O)O.OC(CCN1CCCCC1)(c1ccccc1)c1ccccc1 [Pridinol Methanesulfonate]	113 ± 3.7	104	124 ± 47	119	92.6 ± 12	112	86.1 ± 6.1	164 ± 89	129 ± 10
CC(=O)O[C@H]1C(=O)[C@@]2(C)[C@H]([C@H](OC(=O)c3ccccc3)[C@]3(O)C[C@H](OC(=O)[C@H](O)[C@@H](NC(=O)c4ccccc4)c4ccccc4)C(C)=C1C3(C)C)[C@]1(OC(C)=O)CO[C@@H]1C[C@@H]2O [Paclitaxel (Taxol)]	124 ± 7.2	92.4	95 ± 4.1	96.5	100 ± 8.8	156	66.2 ± 4.7	92.9 ± 12	114 ± 7.4

Compound	cell viability (HCI01)	cell viability (HCI03)	cell viability (HCI09)	cell viability (HCI11)	cell viability (HCI13)	cell viability (HCI16)	cell viability (UCD52)	cell viability (WHIM2)	cell viability (WHIM30)
CCS(=O)(=O)CCn1c([N+](=O)[O-])cnc1C [Tinidazole]	92 ± 28	111	79.8 ± 12	88.6	101 ± 4.4	101	83.4 ± 14	81.2 ± 1.9	163 ± 1.9
Cc1ccsc1C(=CCCN1CCC[C@@H](C(=O)O)C1)c1sccc1C [Tiagabine hydrochloride]	100 ± 1.8	93.2	90.8 ± 14	86.4	96.1 ± 6.3	95.6	97.2 ± 14	109 ± 34	105 ± 2
CC(=O)O[C@H]1C[C@@]2(C)[C@@H](C[C@@H](O)[C@H]3[C@@]4(C)CC[C@@H](O)[C@@H](C)[C@@H]4CC[C@@]32C)/C1=C(\CCC=C(C)C)C(=O)[O-].[Na+] [Fusidic Acid (sodium salt)]	97.1 ± 30	116	112 ± 21	81.6	129 ± 2.5	121	111 ± 3.2	88.3 ± 15	149 ± 19
NC(=O)c1ncn(C2OC(CO)C(O)C2O)c1O (stereo unspecified) [Mizoribine]	82.4 ± 3.9	89.4	93.1 ± 30	88.8	90.05 ± 0.16	87.7	88.5 ± 5	97 ± 11	84.4 ± 3.9
O=C1NC(=O)C(c2ccccc2)(c2ccccc2)N1 [Phenytoin]	106 ± 8.9	151	105.6 ± 0.89	108	113 ± 16	129	99 ± 5.9	118 ± 16	160 ± 25
CCNC1CC(C)S(=O)(=O)c2sc(S(N)(=O)=O)cc21.Cl (stereo unspecified) [Dorzolamide HCl]	100 ± 4.5	111	96.8 ± 21	130	121 ± 5.2	98.2	71.8 ± 5.1	105 ± 8.4	89.3 ± 6.7
Cc1cccc(N(C)C(=S)Oc2ccc3ccccc3c2)c1 [Tolnaftate]	113 ± 28	140	72.7 ± 30	95.2	96.2 ± 8.2	108	71.2 ± 2.5	91.6 ± 8.1	131 ± 9.2
CC(=O)Oc1cc2c(s1)CCN(C(C(=O)C1CC1)c1ccccc1F)C2 (stereo unspecified) [Prasugrel]	76.6 ± 67	164	114 ± 4.9	120	81.6 ± 18	122	113 ± 20	102 ± 28	112 ± 16
CC(C(=O)O)c1ccc(C(=O)c2cccs2)cc1 (stereo unspecified) [Suprofen]	116 ± 29	133	97.9 ± 4	69.5	114 ± 7.9	125	102.3 ± 0.22	107 ± 3.9	100 ± 15
Nc1ncn(C2CC(O)C(CO)O2)c(=O)n1 (stereo unspecified)	145 ± 29	140	96 ± 13	108	126 ± 12	123	136 ± 30	105 ± 16	189 ± 7.4
OCC1OC(Oc2ccc(O)cc2)C(O)C(O)C1O (stereo unspecified) [Arbutin]	107 ± 28	127	100 ± 16	89.2	96.6 ± 4.9	131	103 ± 1.1	81.9 ± 9	84.3 ± 7.3
N[C@@H](CCC(=O)N[C@@H](CS)C(=O)NCC(=O)O)C(=O)O [L-Glutathione Reduced]	103 ± 5.7	115	107 ± 4	85.3	104 ± 6.7	113	99.8 ± 5.5	98.6 ± 5	131 ± 2.4
CCCC(CCC)C(=O)[O-].[Na+] [Valproic acid sodium salt (Sodium valproate)]	190 ± 54	154	92 ± 18	140	111 ± 14	159	158 ± 42	105 ± 18	192 ± 10
CC(=O)Nc1cccc(-n2c(=O)n(C3CC3)c(=O)c3c(Nc4ccc(I)cc4F)n(C)c(=O)c(C)c32)c1	103 ± 34	94	82.1 ± 34	98.3	110 ± 16	120	48 ± 14	74.2 ± 8.9	133 ± 24
O=c1[nH]c(=O)n(C2CCCO2)cc1F (stereo unspecified)	158 ± 9.9	110	109 ± 5.2	112	89.2 ± 7.7	143	116 ± 20	130 ± 13	130 ± 0.83
CC(COc1ccccc1)N(CCCl)Cc1ccccc1.Cl (stereo unspecified) [Phenoxybenzamine HCl]	122 ± 3.3	131	133 ± 28	114	150 ± 8.9	195	104.7 ± 0.72	93.9 ± 10	191 ± 9.4
O=C([O-])c1cc(=O)c2c(OCC(O)COc3cccc4oc(C(=O)[O-])cc(=O)c34)cccc2o1.[Na+].[Na+] [Cromolyn sodium]	136 ± 48	135	97.1 ± 3.8	71.8	102 ± 13	116	113 ± 5	134 ± 15	121 ± 4.5
Cc1ccc(-c2ncc(Cl)cc2-c2ccc(S(C)(=O)=O)cc2)cn1 [Etoricoxib]	107 ± 4.3	118	85.1 ± 16	79.9	96.7 ± 2.1	141	77.3 ± 3.4	143 ± 16	116 ± 13
CN(C)CCCN1c2ccccc2Sc2ccc(Cl)cc21.Cl [Chlorpromazine HCl]	137 ± 40	98.9	68.1 ± 7.8	76.5	84.7 ± 3.1	122	51.4 ± 5.5	47.8 ± 7.8	104 ± 2.1
